Source: PubChem BioAssay (several laboratories)
Compounds with a hit are over-represented: about 3.3% of the library has one in this group of screens.
ROMK primary – ROMK potassium channel modulators, primary screen, cell-based, thallium flux, MLSMR library; ATP-sensitive inward rectifier potassium channel 1 (Homo sapiens), P48048; Tet-inducible ROMK, thallium flux fluorescence; actives lie on both sides; B-score at 10 µM; 130,000 compounds, 2% hits;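 active = signal ratio slope over the read window, or its plate-corrected B-score, at least 3 SD from the plate mean, either direction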;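 also: B-score of the F/F0 ratio slope over 7 to 12 s after thallium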
WT yeast gro inh – growth inhibition of WT strain, primary screen, mitochondrial fusion inhibitor project, WT and mutant strains, chemical genetic. mitochondrial fusion phenotypic screen. inhibition, % at 10 µM. 190,000 compounds, 2.1% hits. AID 1362, 2008; in the data active = inhibition above about 58%; tested in S. cerevisiae
Arbovirus anti – antivirals against arbovirus infection, primary screen, cell-based, full library, 10K replicate subset; 200,000 compounds, 0.37% hits; arbovirus infection cell-based antiviral screen; inhibition, % at 10 µM; in the data active = inhibition above about 30%
PERK inhibitor – block of dimerizer-induced PERK translation repression, primary screen, PERK inhibitor project, CHO PERK-DD cells, SEAP luminescence, HTS; Eukaryotic translation initiation factor 2-alpha kinase 3 (Homo sapiens), Q9NZJ5; CHO PERK-DD fusion, SEAP luminescence translation reporter; inhibition, % at 5.6 µM; 220,000 compounds, 0.17% hits; AID 1416, 2008;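 active = inhibition above the mean inhibition of all tested compounds plus 3 SD, set separately per screening campaign, cut at about 2.9% in these data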;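 also: PERK kinase domain activated by AP20187 dimerizer at 100 nM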
ROMK retest – ROMK channel modulator hit retest, confirmation, cell-based, thallium flux, duplicate, resupplied hits | fluorescence ratio; active compounds read low | normalized thallium flux (F/F0 slope) at 10 µM | 3,000 compounds, 54% hits | AID 1917, 2009 | shares compounds with ROMK primary;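 active = Flux at 10 µM at least 3 SD below or above vehicle control mean in one or both replicates; inconclusive = no clear call, values can overlap the other calls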
Large screens that a line does not name were inactive (follow-up assays come after a bar, where shown).

COC(=O)C1CCN(C(=O)COC(=O)c2n[nH]c3ccccc23)CC1	none | ROMK retest inactive
Clc1ccc(COc2cccc(CNCc3ccncc3)c2)cc1	ROMK primary -3.79 | ROMK retest inactive
N#C/C(=C\c1cccc(Oc2ccccc2)c1)C(=O)N1CCOCC1	ROMK primary -7 | ROMK retest 0.036
CCOC(=O)c1ccc2[nH]c3c(c2c1)CCCCC3=O	none (no result: ROMK primary) | ROMK retest inactive
COc1ccc(OCC(N)=O)cc1	none (no result: ROMK primary) | ROMK retest inactive
Cc1c(-c2n[nH]c(=S)n2-c2ccc(C(F)(F)F)cc2)nnn1-c1ccccc1	none
O=C(/C=C/c1ccc(F)cc1)N1CCCc2ccccc21	ROMK primary -2.36 | ROMK retest inconclusive
C=CCn1c(-c2sc3nc(C)cc(C)c3c2N)n[nH]c1=S	none (no result: WT yeast gro inh, Arbovirus anti)
Cc1ccsc1C(=O)OCC(=O)Nc1sccc1C(N)=O	none
CCOc1ccc2nc(COC(=O)c3cccs3)c(C(C)=O)[n+]([O-])c2c1	none (no result: ROMK primary, WT yeast gro inh, Arbovirus anti)
CCOC(=O)c1cnc(SC)nc1Nc1cccc(F)c1	none
COc1ccc(-n2c(O)c(/C=N/NS(=O)(=O)c3ccc(C)cc3)c3ccccc3c2=O)cc1OC	ROMK primary -5 | ROMK retest inconclusive
N#Cc1c(NCCN)nc(-c2ccccc2)c2c1CCCC2	ROMK primary -4 | ROMK retest 0.05
COc1ccccc1C(=O)NC1CCCCCCC1	none
CCN(CC)S(=O)(=O)c1ccc2c(c1)N(CC(=O)NCc1ccccn1)C(=O)CO2	none (no result: WT yeast gro inh, Arbovirus anti)
Cc1cc(C(=O)O)ccc1-c1ccc(/C=C2\NC(=O)N(Cc3ccccc3Cl)C2=O)o1	none
COc1ccc(CNc2nc3ccccc3n2C)c(OC)c1	ROMK primary -7.6 | ROMK retest inactive
COc1ccc(C(C)=O)cc1CSc1nc2ccccc2c(=O)n1-c1ccccc1	none (no result: ROMK primary)
O=C(c1ccc2c(=O)n(C3CCCC3)c(=S)[nH]c2c1)N1CCc2ccccc21	none (no result: ROMK primary)
O=C(NCc1cccs1)C(=O)NCC1OCCCN1S(=O)(=O)c1ccccc1 (stereo not drawn)	none
Cc1nc(N2CCOCC2)c2c(C)c(C(=O)Nc3ccccc3C(F)(F)F)sc2n1	none
OC(CNC1CCCC1)COc1ccc(-c2ccccc2)cc1 (stereo not drawn)	none
CCCCCCCCCCn1ccc(=N)cc1	ROMK primary -3.6 (no result: WT yeast gro inh, Arbovirus anti) | ROMK retest inconclusive
COc1ccc(NC(=O)/C(Cl)=C(/Cl)S(=O)(=O)Cc2ccc(C)cc2)cn1	ROMK primary -3.8 | ROMK retest inconclusive
O=C(NNS(=O)(=O)c1ccccc1F)c1sccc1-n1cccc1	none
COC(=O)c1sc(-c2ccccc2)cc1NC(=O)C1CC1	none
COc1ccc(C2OC(=O)Cc3cc(OC)c(OC)cc32)cc1 (stereo not drawn)	ROMK primary -2.5 | ROMK retest inactive
O=C(c1ccco1)N1CCN(S(=O)(=O)c2ccc(Oc3ccccc3)cc2)CC1	none (no result: ROMK primary) | ROMK retest 0.067
COCCN(CC(=O)NC1CCCCC1)C(=O)/C=C/C(=O)c1ccc(OC)cc1O	ROMK primary -5 | ROMK retest 0.053
COc1ccc2cc(C3CC(c4cccs4)=NN3C(C)=O)c(Cl)nc2c1 (stereo not drawn)	none (no result: ROMK primary, WT yeast gro inh, Arbovirus anti)
C=CCn1c(SCC(N)=O)nnc1-c1cccc(Br)c1	none (no result: ROMK primary) | ROMK retest inactive
CC(=O)NS(=O)(=O)c1ccc(NC(=O)CSc2ccccc2)cc1	none (no result: ROMK primary, WT yeast gro inh, Arbovirus anti) | ROMK retest inactive
CCOC(=O)N1CCN(C(=O)c2ccc3c(=O)n4c(nc3c2)CCCCC4)CC1	none
CCOC(=O)C(NCCOC)(NC(C)=O)C(F)(F)F (stereo not drawn)	none (no result: ROMK primary, WT yeast gro inh, Arbovirus anti)
COC(=O)c1cc(C(=O)N2CCN(c3cccc(Cl)c3)CC2)cc([N+](=O)[O-])c1	ROMK primary 3.7 | ROMK retest inconclusive
COc1ccccc1OCc1ccc(C(=O)N(C)C)o1	none (no result: ROMK primary) | ROMK retest inactive
Cc1cc(=O)oc2cc(NC(=S)NCc3ccccn3)ccc12	ROMK primary -6.6 | ROMK retest 0.047
CCN(CC)c1c([N+](=O)[O-])c(=O)n(C)c2ccccc12	none
O=C(CCCC(=O)N(c1ccc2c(c1)OCCO2)C(C(=O)NC1CCCCC1)c1ccc(F)cc1)Nc1ccccn1 (stereo not drawn)	none (no result: ROMK primary)
Clc1ccc(Cn2nc(-c3ccccc3)nc2-c2ccccc2)cc1	none
N#C/C(=C\c1ccccc1Cl)C(=O)NC(=O)Oc1ccccc1	ROMK primary -4.3 | ROMK retest 0.046
CCOCCCNC(=O)c1cc2sc(Cl)cc2n1CC	ROMK primary 3.1 | ROMK retest inactive
O=C(NCC(c1ccco1)N1CCCCC1)c1ccc(OCc2ccccc2)cc1 (stereo not drawn)	ROMK primary -3.2, WT yeast gro inh 71 | ROMK retest inactive
Cc1cc2cc(CN(CCN(C)C)C(=S)NCc3ccco3)c(=O)[nH]c2cc1C	ROMK primary -3.7 | ROMK retest 0.059
Clc1cccc2c1Sc1ccccc1CC2N1CCNCC1 (stereo not drawn)	ROMK primary -3.1 | ROMK retest 0.051
O=C(O)c1cccc(NC(=S)NC(=O)c2ccc(-c3ccc(Cl)cc3)o2)c1	ROMK primary 2.13, Arbovirus anti 35.4 | ROMK retest inactive
COc1ccc(-n2c(O)c(/C=N/NS(=O)(=O)c3cc(C)ccc3C)c3ccccc3c2=O)cc1OC	none (no result: ROMK primary)
O=C(Nc1ccccc1)N(Cc1ccccc1)CC(O)C(F)(F)F (stereo not drawn)	none (no result: ROMK primary)
CCN(c1ccccc1)S(=O)(=O)c1ccc(N)c(OC)c1	ROMK primary 3.5 | ROMK retest inactive
CC1CCOC2(O1)C(=O)N(CN1CCN(c3cccc(Cl)c3)CC1)c1ccccc12 (stereo not drawn)	none (no result: ROMK primary)
Cc1ccc(C2CC2C(=O)NNC(=S)Nc2cccc(Cl)c2)cc1 (stereo not drawn)	none (no result: ROMK primary) | ROMK retest inconclusive
Clc1ccc(CSc2cc3c(nn2)-c2ccccc2CC3)cc1	none (no result: ROMK primary)
CCC(=O)Nc1cccc(C(=O)/C=C/c2cccs2)c1	none | ROMK retest 0.069
Cn1c(=O)c([N+](=O)[O-])c(Cl)c2ccccc21	ROMK primary -5.1 | ROMK retest 0.049
CCCCN(C(=O)c1cccc2c(=O)c(C)c(-c3ccccc3)oc12)c1ccccc1	ROMK primary -3.7, WT yeast gro inh 78 | ROMK retest 0.063
COCCNc1ccc(N2C(=O)C3CCCCC3C2=O)cc1[N+](=O)[O-] (stereo not drawn)	none
Cc1cc2cc(CN(Cc3nnnn3C3CCCCC3)CC3CCCO3)c(=O)[nH]c2cc1C (stereo not drawn)	ROMK primary -5.7 | ROMK retest inconclusive
CCc1cccc(CC)c1NC(=O)COC(=O)CC1c2ccccc2CCN1S(=O)(=O)c1ccc(F)cc1 (stereo not drawn)	ROMK primary -3.8 | ROMK retest 0.06
COc1nccnc1NS(=O)(=O)c1ccc(N=Cc2c(C)[nH]n(-c3ccc(C)c(C)c3)c2=O)cc1	ROMK primary 2.3 | ROMK retest inactive
COc1cc(/C=N/N=C(N)N)ccc1OCc1ccccc1Cl	ROMK primary -3.7 | ROMK retest 0.055
